{"source": "the supplement of paper PMC11732987", "about": "“Enantioselective OTUD7B fragment discovery through chemoproteomics screening and high-throughput optimisation” (Communications Chemistry, 2025)", "assay_in_all_cases": "log2 ratio of Biotin-Ahx-Ub-VS probe labelling (fragment/DMSO); higher = less target engagement (more negative = stronger competition), active = hit call of the paper (q ≤ 0.05, log2 ratio ≤ -1)", "conditions_in_all_cases": "compound concentration: 200 uM; treatment time: 3 h", "key": {"[1]": {"target": "T1, ALG13 (UniProt Q9NP73)", "T1 sequence (whole entry)": "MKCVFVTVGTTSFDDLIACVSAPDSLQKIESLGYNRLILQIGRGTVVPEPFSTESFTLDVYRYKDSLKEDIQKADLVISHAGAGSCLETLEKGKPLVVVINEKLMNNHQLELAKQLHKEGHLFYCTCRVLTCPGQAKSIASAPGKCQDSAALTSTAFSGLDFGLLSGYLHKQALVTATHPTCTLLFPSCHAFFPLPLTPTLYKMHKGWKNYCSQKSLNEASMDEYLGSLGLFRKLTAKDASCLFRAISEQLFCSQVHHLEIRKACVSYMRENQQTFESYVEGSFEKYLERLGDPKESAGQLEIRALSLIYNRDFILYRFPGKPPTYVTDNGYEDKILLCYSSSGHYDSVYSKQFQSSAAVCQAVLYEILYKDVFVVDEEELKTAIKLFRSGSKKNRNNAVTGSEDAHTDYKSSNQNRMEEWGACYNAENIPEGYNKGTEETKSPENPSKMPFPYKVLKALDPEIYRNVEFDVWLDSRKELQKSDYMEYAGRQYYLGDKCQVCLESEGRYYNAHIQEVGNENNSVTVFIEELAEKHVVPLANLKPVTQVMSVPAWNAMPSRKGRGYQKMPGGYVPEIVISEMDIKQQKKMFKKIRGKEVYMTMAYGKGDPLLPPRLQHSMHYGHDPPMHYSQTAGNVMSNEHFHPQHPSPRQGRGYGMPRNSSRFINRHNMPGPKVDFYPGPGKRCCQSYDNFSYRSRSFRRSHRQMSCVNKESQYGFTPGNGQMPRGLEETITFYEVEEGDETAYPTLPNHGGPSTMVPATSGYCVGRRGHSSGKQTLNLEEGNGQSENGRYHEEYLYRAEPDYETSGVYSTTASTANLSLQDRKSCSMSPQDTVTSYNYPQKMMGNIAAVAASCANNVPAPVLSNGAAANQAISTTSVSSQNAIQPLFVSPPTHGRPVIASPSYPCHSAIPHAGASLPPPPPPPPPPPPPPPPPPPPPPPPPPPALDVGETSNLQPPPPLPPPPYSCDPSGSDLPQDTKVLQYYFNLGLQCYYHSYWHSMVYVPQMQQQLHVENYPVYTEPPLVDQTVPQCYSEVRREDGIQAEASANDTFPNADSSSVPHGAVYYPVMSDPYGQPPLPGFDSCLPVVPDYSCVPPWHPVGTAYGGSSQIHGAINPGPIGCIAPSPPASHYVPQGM", "method_in_brief": "(§1)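 HEK293T lysate, 495 µg per sample in Tris/CHAPS/IGEPAL buffer with protease inhibitors, was treated in triplicate with fragment at 200 µM or vehicle for 3 h and then with Biotin-Ahx-Ub-VS at 0.5 µM final for 1 h. Labelled DUBs were NeutrAvidin-enriched, digested with LysC and trypsin, and run by diaPASEF LC-MS/MS. Spectronaut label-free quantities were global-median-normalised, and values are average log2 fragment/vehicle ratios by unpaired t-test on proteins with ≥2 unique peptides.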"}, "[2]": {"target": "ATXN3 (UniProt P54252)", "sequence (P54252 whole entry)": "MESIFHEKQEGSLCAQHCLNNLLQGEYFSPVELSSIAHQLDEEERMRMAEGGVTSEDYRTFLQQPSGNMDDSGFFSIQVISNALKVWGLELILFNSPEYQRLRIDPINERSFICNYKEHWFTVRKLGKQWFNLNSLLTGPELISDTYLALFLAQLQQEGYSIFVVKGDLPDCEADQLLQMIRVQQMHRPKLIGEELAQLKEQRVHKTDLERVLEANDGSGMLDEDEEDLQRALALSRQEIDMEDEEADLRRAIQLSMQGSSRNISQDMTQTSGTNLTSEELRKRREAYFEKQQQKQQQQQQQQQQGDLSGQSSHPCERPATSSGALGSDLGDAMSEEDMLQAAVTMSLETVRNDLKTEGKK", "method_in_brief": "as §1"}, "[3]": {"target": "T2, BAP1 (UniProt Q92560)", "T2 sequence (whole entry)": "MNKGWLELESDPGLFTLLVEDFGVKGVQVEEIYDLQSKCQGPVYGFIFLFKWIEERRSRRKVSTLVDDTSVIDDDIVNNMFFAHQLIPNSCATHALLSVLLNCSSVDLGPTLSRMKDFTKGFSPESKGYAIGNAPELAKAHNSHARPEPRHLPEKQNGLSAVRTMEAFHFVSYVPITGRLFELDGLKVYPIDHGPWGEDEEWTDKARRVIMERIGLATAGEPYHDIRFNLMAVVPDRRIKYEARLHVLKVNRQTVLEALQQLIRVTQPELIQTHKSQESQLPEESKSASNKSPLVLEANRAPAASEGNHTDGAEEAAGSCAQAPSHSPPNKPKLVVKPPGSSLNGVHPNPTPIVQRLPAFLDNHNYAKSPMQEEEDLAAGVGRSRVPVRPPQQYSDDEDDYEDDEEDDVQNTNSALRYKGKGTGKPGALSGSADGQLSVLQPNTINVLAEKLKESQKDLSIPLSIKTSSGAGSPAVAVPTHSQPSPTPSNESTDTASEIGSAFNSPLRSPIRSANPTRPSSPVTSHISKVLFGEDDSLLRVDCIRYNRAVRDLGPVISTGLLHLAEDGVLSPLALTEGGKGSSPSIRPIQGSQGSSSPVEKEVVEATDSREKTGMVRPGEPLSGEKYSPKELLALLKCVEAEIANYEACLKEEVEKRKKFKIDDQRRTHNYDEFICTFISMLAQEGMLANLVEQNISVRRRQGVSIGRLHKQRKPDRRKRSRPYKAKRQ", "method_in_brief": "as §1"}, "[4]": {"target": "EIF3F (UniProt O00303)", "sequence (O00303 whole entry)": "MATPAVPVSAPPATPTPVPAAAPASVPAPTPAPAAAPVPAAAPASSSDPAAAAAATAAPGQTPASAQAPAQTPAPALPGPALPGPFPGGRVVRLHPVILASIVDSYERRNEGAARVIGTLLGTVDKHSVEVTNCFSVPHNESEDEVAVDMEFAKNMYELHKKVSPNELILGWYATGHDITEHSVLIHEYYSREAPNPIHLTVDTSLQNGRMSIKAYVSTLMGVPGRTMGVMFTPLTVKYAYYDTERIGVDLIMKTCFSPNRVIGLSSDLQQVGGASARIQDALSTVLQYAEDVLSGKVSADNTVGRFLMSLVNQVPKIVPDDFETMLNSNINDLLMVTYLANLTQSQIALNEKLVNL", "method_in_brief": "as §1"}, "[5]": {"target": "EIF3H (UniProt O15372)", "sequence (O15372 whole entry)": "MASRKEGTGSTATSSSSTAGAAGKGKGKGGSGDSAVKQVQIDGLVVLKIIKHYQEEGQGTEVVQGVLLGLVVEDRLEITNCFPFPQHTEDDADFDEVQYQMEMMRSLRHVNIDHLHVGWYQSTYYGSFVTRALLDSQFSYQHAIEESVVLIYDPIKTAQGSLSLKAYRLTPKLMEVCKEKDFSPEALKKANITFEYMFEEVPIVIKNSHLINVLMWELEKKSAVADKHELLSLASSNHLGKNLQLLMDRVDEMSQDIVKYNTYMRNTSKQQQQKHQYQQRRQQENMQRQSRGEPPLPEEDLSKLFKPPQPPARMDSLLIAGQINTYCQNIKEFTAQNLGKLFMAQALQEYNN", "method_in_brief": "as §1"}, "[6]": {"target": "T3, FAM105A (UniProt Q9NUU6)", "T3 sequence (whole entry)": "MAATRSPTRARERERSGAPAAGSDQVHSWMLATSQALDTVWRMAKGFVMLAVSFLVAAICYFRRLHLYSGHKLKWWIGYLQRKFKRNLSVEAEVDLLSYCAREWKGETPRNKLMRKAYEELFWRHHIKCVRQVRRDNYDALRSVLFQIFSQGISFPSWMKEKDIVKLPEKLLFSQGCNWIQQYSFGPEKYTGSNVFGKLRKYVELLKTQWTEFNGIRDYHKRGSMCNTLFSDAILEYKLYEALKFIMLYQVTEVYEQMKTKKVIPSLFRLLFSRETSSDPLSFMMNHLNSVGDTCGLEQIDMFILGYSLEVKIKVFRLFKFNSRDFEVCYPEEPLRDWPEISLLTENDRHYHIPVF", "method_in_brief": "as §1"}, "[7]": {"target": "OTUB1 (UniProt Q96FW1)", "sequence (Q96FW1 whole entry)": "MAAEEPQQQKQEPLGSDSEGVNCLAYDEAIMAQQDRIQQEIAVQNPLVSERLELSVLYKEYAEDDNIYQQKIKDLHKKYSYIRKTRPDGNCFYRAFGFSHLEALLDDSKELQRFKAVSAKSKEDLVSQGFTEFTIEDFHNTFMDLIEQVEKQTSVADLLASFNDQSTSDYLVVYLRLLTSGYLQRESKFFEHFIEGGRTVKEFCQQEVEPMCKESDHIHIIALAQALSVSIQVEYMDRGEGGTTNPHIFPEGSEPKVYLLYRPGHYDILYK", "method_in_brief": "as §1"}, "[8]": {"target": "T4, OTUD4 (UniProt Q01804)", "T4 sequence (whole entry)": "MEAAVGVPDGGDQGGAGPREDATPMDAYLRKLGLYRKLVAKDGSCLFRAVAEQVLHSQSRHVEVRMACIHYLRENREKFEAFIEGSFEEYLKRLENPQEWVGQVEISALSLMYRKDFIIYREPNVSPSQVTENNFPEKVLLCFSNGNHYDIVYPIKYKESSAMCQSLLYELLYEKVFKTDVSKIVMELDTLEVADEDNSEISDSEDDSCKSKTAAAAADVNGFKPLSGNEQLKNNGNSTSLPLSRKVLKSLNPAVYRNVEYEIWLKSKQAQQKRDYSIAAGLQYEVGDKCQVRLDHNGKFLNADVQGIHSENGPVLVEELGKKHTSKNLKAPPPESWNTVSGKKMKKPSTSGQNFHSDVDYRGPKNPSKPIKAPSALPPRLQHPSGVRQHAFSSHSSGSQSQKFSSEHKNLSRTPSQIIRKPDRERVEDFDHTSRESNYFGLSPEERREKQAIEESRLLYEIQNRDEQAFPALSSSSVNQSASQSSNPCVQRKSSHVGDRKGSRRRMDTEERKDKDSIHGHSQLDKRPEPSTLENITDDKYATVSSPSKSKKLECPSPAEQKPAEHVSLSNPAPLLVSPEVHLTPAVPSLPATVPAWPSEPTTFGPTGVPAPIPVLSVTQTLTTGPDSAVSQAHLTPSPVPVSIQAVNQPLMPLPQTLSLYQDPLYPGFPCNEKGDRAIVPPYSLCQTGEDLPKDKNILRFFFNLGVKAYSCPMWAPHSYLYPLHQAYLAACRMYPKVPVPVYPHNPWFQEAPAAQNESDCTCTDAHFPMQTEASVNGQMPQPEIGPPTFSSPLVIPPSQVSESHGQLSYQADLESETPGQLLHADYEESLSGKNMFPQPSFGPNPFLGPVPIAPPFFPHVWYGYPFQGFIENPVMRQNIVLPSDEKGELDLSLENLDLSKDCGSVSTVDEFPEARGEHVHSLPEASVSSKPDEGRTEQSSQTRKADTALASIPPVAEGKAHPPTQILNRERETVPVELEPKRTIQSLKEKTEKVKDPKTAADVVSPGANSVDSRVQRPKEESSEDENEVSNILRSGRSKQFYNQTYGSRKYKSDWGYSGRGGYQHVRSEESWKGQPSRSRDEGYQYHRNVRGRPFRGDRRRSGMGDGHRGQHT", "method_in_brief": "as §1"}, "[9]": {"target": "T5, OTUD5 (UniProt Q96G74)", "T5 sequence (whole entry)": "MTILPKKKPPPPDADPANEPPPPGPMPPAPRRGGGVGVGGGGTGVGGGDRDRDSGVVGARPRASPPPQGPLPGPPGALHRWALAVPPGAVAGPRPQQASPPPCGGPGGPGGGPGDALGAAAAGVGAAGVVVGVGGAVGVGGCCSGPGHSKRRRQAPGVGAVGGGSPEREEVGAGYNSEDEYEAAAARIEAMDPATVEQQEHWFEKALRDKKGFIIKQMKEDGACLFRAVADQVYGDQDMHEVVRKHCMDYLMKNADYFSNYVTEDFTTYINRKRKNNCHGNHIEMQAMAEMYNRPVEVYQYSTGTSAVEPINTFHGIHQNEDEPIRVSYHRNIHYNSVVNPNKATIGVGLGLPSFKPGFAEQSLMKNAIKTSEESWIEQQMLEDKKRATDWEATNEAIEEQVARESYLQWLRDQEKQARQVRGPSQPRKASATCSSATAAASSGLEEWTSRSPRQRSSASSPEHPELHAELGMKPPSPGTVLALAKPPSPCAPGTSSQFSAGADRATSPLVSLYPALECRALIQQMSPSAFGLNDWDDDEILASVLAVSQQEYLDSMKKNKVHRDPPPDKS", "method_in_brief": "as §1"}}, "note": "Unmarked numbers belong to inactive results."}
{"smiles": "CS(=O)(=O)c1ccc(NC(=O)CCl)cc1", "values": [{"measurement": "log2 ratio of Biotin-Ahx-Ub-VS probe labelling", "setting": "[1]", "result": -0.729}, {"measurement": "log2 ratio of Biotin-Ahx-Ub-VS probe labelling", "setting": "[2]", "result": -0.511}, {"measurement": "log2 ratio of Biotin-Ahx-Ub-VS probe labelling", "setting": "[3]", "result": "-4.05 (active)"}, {"measurement": "log2 ratio of Biotin-Ahx-Ub-VS probe labelling", "setting": "[4]", "result": -0.0107}, {"measurement": "log2 ratio of Biotin-Ahx-Ub-VS probe labelling", "setting": "[5]", "result": 0.14}, {"measurement": "log2 ratio of Biotin-Ahx-Ub-VS probe labelling", "setting": "[6]", "result": -0.0733}, {"measurement": "log2 ratio of Biotin-Ahx-Ub-VS probe labelling", "setting": "[7]", "result": -0.133}, {"measurement": "log2 ratio of Biotin-Ahx-Ub-VS probe labelling", "setting": "[8]", "result": -0.368}, {"measurement": "log2 ratio of Biotin-Ahx-Ub-VS probe labelling", "setting": "[9]", "result": -0.613}]}
